Results as given in ChEMBL document CHEMBL1157539, “Thousands of chemical starting points for antimalarial lead identification” (Nature, 2010).
Whole data set: some 13,000 compounds, median “IFI” near 4, cut for the highest 2% near 17. For the sample, the highest values were picked, then their nearest neighbours and some compounds at random.

test: GSK_TCMDC: Inhibition Frequency Index (IFI). The number of non-kinase HTS assays where a compound showed > 50 % inhibition, expressed as a percentage of the number of such assays in which the compound was tested; type: functional

Row | SMILES | IFI
1 | CCN1CCC(N(Cc2ccc(-c3ccc(C(F)(F)F)cc3)cc2)C(=O)Cn2nc(C)c(=O)cc2SCc2ccc(F)cc2)CC1 | 19.6%
2 | c1cc(-c2ccc(CNC3CCOCC3)cc2)cc(-c2nc3ccccc3[nH]2)c1 | 0.97%
3 | Cc1ccc(O)cc1C[C@@H]1C(=O)CC[C@@]2(C)[C@H]1CC[C@]2(C)O | 0%
4 | COC(=O)c1ccc(CCC(C)NCC(O)c2cccc(Cl)c2)cc1 (stereo not drawn) | 2.88%
5 | Nc1cccc(CNCc2cccc(-c3ccc(-c4nc5ccccc5[nH]4)cc3)c2)c1 | 3.81%
6 | N#Cc1cccc(C(=O)Nc2cccc(-c3ccc(C(=O)Nc4cccnc4)cc3)c2)c1 | 7.46%
7 | CCCCN1CCN(c2cc(NS(=O)(=O)c3ccc(C(=O)Nc4ccc(C(F)(F)F)cc4)cc3)ccc2OC)CC1 | 3.97%
8 | O=C(Nc1ccc(C(F)(F)F)cc1)N[C@H]1CCN(CCCCCNC(=O)C2CC2c2ccc(Cl)c(Cl)c2)C1 (stereo partly drawn) | 16.8%
9 | Cc1ccc(NC(=O)c2cccc(C#N)c2)cc1-c1ccc(C(=O)Nc2ccncc2)cc1 | 24.6%
10 | COc1ccc2c(OC)cccc2c1CNCCCCCCNCc1c(OC)ccc2c(OC)cccc12 | 13.7%
11 | COc1c(CCNCCCCNCCc2cc(Cl)c3ccccc3c2OC)cc(Cl)c2ccccc12 | 19%
12 | CC1(C)NC(N)=NC(=N)N1OCCCCOc1ccccc1 | 2.17%
13 | CC(C)CCNC(=O)C1Cc2c([nH]c3ccc(Br)cc23)C2(CCN(Cc3ccccc3)CC2)N1 (stereo not drawn) | 7.04%
14 | COc1ccc2c(NN=Cc3ccc(Cl)cc3)ccnc2c1 | 2.26%
15 | Cc1ccc(NC(=O)Nc2ccccc2)cc1-c1ccc(C(=O)Nc2ccncc2)cc1 | 25.7%
16 | NC(=O)c1ccccc1Nc1nc(Nc2cc[nH]n2)ncc1Cl | 0%
17 | CC1(C)C(=O)Nc2ccc3c(c21)CC1SC(=O)NN=C31 (stereo not drawn) | 2.22%
18 | CC1CCN(Cc2cccc(C(=O)NCc3ccc(F)c(-c4cccc(CN5CCN[C@@H](C)C5)c4)c3)c2)CC1 | 5.04%
19 | O=C(NCCc1ccccc1)N(Cc1ccccc1-c1ccc(CNCCc2ccccc2)cc1)C1CCN(Cc2ccccc2)CC1 | 7.86%
20 | Cc1noc(C)c1-c1ccc2c(Nc3ccc([N+](=O)[O-])cc3)c(C(N)=O)cnc2c1 | 1.63%
21 | Cc1cccc(-c2cccc(CNc3nc(NCCc4ccc(O)cc4)nc(N4CCNCC4)n3)c2)c1 | 12.7%
22 | CC(C)C[C@H](Nc1ccnc(NCC2CCCCC2)n1)C(=O)NCCOc1ccccc1 | 13%

Row | SMILES | IFI
23 | Cc1cccc2nc(-c3ccc(-c4cccc(NC(=O)Nc5ccc(F)c(F)c5F)c4)cc3)[nH]c12 | 2.91%
24 | CN(C)c1ccc(C(c2ccc(N(C)C)cc2)c2cc([N+](=O)[O-])ccc2Cl)cc1 | 1.47%
25 | CNc1nc(Nc2ccccc2C)nc2ccccc12 | 2.21%
26 | COc1ccc(CNC2Cc3ccccc3C2)cc1-c1ccc(OC)c(S(=O)(=O)NCCN2CCCC2)c1 | 7.69%
27 | CCn1c(-c2nonc2N)nc2c(-c3cccc(NC(=O)Nc4cccc(C(F)(F)F)c4)c3)ncc(OCCCN)c21 | 14.6%
28 | CCn1c(-c2nonc2N)nc2c(Cl)ncc(O[C@H](CCN)c3ccccc3F)c21 | 23.1%
29 | CC(Sc1nnc(-c2cccs2)[nH]1)C(=O)c1c[nH]c2ccccc12 (stereo not drawn) | 1.92%
30 | CC(C)(C)c1ccc(NC(=O)c2ccc(CN3CCCN(Cc4ccc(F)cc4)CC3)cc2)cc1 | 15.6%
31 | CN1CC[C@@H](Oc2cc(NC(=O)Nc3ccc(Cl)c(C(F)(F)F)c3)ccc2Cl)C1 | 7.63%
32 | O=C(Nc1ccc(Cl)c(Cl)c1)Nc1cc(C(F)(F)F)ccc1Cl | 5.71%
33 | CCN(CC)CCOc1ccc(C(O)(C#CC(O)(c2ccc(OCCN(CC)CC)cc2)c2ccc([N+](=O)[O-])cc2)c2ccc([N+](=O)[O-])cc2)cc1 (stereo not drawn) | 5.84%
34 | CCNC(=O)Nc1cccc(-c2cccc(-c3nc4cccc(C)c4[nH]3)c2)c1 | 5.05%
35 | Cc1cccc2nc(-c3ccc(-c4ccc(CNCc5ccccc5)cc4)s3)[nH]c12 | 9.62%
36 | COc1ccc(CNC2CCN(C)CC2)cc1-c1cccc(S(=O)(=O)NCc2ccccc2)c1 | 11%
37 | CCc1ccc(-n2cc(C(=O)c3cc(Br)ccc3O)cc(C#N)c2=O)cc1 | 15.9%
38 | O=C(NCCCCN1CCC(c2ccc3ccccc3c2O)CC1)c1ccc(-c2ccc(Cl)cc2)cc1 | 15.1%
39 | C[C@H](Cc1ccc(OCCCCCCOc2ccc(C[C@@H](C)NC(=O)[C@H](O)c3cccc(Cl)c3)cc2)cc1)NC[C@H](O)c1cccc(Cl)c1 | 11.3%
40 | COc1ccc2c(NN=Cc3ccccc3F)ccnc2c1 | 3.52%
41 | COc1ccc(CNCc2cccc(-c3ccc(-c4nc5cccc(C)c5[nH]4)s3)c2)cc1 | 10.4%
42 | CN1CCN(CC2(Nc3nccc(NCCc4cn(C)c5ccccc45)n3)CCCCC2)CC1 | 14.3%
43 | CC1(CCc2ccccc2)N=C(N)N=C(N)C1c1ccc(Cl)c(Cl)c1 (stereo not drawn) | 2.94%
44 | CCN(CC)CCCNC(=O)/C(=C/C=C/c1cc2cc(Cl)c(Cl)cc2[nH]1)OC | 8.46%

Row | SMILES | IFI
45 | CC1CN(c2cccc3c2nc(-c2cncc(C#N)c2)n3CCNCc2ccccc2)CC(C)O1 (stereo not drawn) | 0%
46 | Cc1cc(Nc2ccncc2)n2nc(C)c(-c3ccc(Cl)cc3)c2n1 | 1.69%
47 | C=CCc1ccc(C[C@H](NC(=O)OC(C)(C)C)C(=O)OC)cc1 | 18.9%
48 | CCn1c(-c2nonc2N)nc2c(-c3cccc(NC(=O)Nc4cccc(C#N)c4)c3)ncc(OCCCN)c21 | 16.7%
49 | COc1cc(CC2c3cc(O)c(Cl)cc3CCN2C)c(OC)cc1C (stereo not drawn) | 2.13%
50 | CC(C)COc1ccc(Cl)cc1Cc1ccc(-c2nc3ccc(Cl)cc3[nH]2)o1 | 19.1%
51 | Cc1ccc(NC(=O)c2ccc(Cl)c(Cl)c2)cc1-c1ccc(C(=O)Nc2ccncc2)cc1 | 8.82%
52 | O=C(Nc1ccc(C(F)(F)F)cc1)c1cc(Br)cnc1NCCCn1ccnc1 | 1.67%
53 | Fc1ccc2[nH]c(-c3cccc(-c4ccc(CN5CCN(c6ccncc6)CC5)cc4)c3)nc2c1 | 5.63%
54 | CCCCCCN1CCCN(Cc2ccc(C(=O)Nc3ccc(Cl)cc3)cc2)CC1 | 15.2%
55 | CN(C)c1ccc(CN2CCC(NC(=O)c3ccc(-c4ccc(N(C)C)cc4)s3)CC2)cc1 | 15.5%
56 | C#CCOc1ccc2ccccc2c1CNCCCCCCNCc1c(OCC#C)ccc2ccccc12 | 14.1%
57 | OCCN1CCN(Cc2ccc(-c3cccc(-c4nc5cc(F)ccc5[nH]4)c3)cc2)CC1 | 3.92%
58 | CC(CN1CCN(C)CC1)C(=O)Nc1ccc(-c2cccc(-c3nc4cc(F)ccc4[nH]3)c2)cc1 (stereo not drawn) | 2.78%
59 | CCOC(=O)c1ccc(NC(=O)N(Cc2ccc(-c3ccc(CN4CCNCC4)cc3)cc2)C2CCN(Cc3ccccc3)CC2)cc1 | 7.64%
60 | COc1ccccc1CCN(C)CCN1CCC(NC(=O)c2ccc(-c3ccc(C(F)(F)F)cc3)cc2)CC1 | 6.19%
61 | CC1(C(=O)Nc2ccc([N+](=O)[O-])cc2O)CC2c3ccccc3C1c1ccccc12 (stereo not drawn) | 17.4%
62 | CCCCCOc1ccc(C(=NC)N(CCCCC)CCCCC)c2ccccc12 | 25.2%
63 | COc1ccc(CCNCCCCCCNCCc2ccc(OC)c(OC)c2Cl)c(Cl)c1OC | 2.94%
64 | CC(CN(C)C)C(=O)Nc1cccc(-c2ccc(-c3nc4cc(C(F)(F)F)ccc4[nH]3)cc2)c1 (stereo not drawn) | 6.31%
65 | O=C(Nc1ccc(Cl)cc1)c1cccc2nc(C(F)(F)F)[nH]c12 | 21.3%
66 | COc1cccc(C(=O)Nc2ccc(Nc3nc(C)cc(N(C)C)n3)cc2)c1OC | 7.14%

Row | SMILES | IFI
67 | CCN(CC)CCN(Cc1ccc(-c2ccc(C(F)(F)F)cc2)cc1)C(=O)Cn1c(CCc2cccc(F)c2F)cc(=O)cc1-c1ccccc1 | 11.3%
68 | CC(C)COc1ccc2ccccc2c1CNCCCCCCNCc1c(OCC(C)C)ccc2ccccc12 | 22.9%
69 | Cc1ccc(Nc2nccc(NCC(O)c3ccc(C(F)(F)F)cc3)n2)cc1 (stereo not drawn) | 9.18%
70 | COc1cc([N+](=O)[O-])ccc1NC(=O)Nc1ccc(OC(F)(F)F)cc1 | 18.4%
71 | Oc1ccc(CCNCCCCNCCc2ccc(Cl)cc2)cc1O | 6.12%
72 | CN(C)Cc1cccc(-c2ccc3ccnc(N)c3c2)c1 | 4.42%
73 | O=C(NCCOc1ccccc1)[C@H](Cc1ccccc1)Nc1ccnc(NCC2CCCCC2)n1 | 20%
74 | CC(C)COc1ccc(Cl)cc1Cc1ccc(-c2nc3ccc(F)cc3[nH]2)o1 | 15.5%
75 | CCC(C)c1ccc(NC(=O)Nc2ccnc3ccccc23)cc1 (stereo not drawn) | 10.2%
76 | CCCOc1ccc(CNCCCCCCNCc2ccc(OCCC)c3ccccc23)c2ccccc12 | 15.6%
77 | Fc1ccc2[nH]c(-c3cccc(-c4ccc(CNCCc5ccncc5)cc4)c3)nc2c1 | 9.71%
78 | C=CCn1c(Sc2ccc(C#N)c([N+](=O)[O-])c2)nnc1-c1ccc(Cl)cc1 | 4.23%
79 | C[C@H](Cc1ccc(OCCCOc2ccc(C[C@@H](C)NC[C@H](O)c3cccc(Cl)c3)cc2)cc1)NC[C@H](O)c1cccc(Cl)c1 | 13.1%
80 | Cc1cc(NCCc2ccccc2)nc(NC(=N)Nc2ccc(Cl)cc2)n1 | 3.82%
81 | CNc1ccc(CNCc2cccc(-c3ccc(-c4nc5cc(C(F)(F)F)ccc5[nH]4)cc3)c2)cc1 | 18.8%
82 | COc1cccc(-c2csc(C(=O)NCC3CCN(Cc4ccc(C(C)C)cc4)C3)c2)c1 (stereo not drawn) | 8%
83 | CCOc1cc(N)c2nc3ccc([N+](=O)[O-])cc3cc2c1 | 6.47%
84 | CC(CCON1C(N)=NC(N)=NC1(C)C)c1ccc(Cl)c(Cl)c1 (stereo not drawn) | 7.09%
85 | Cc1ccc(NC(=O)Nc2ccc(Cl)c(C(F)(F)F)c2)cc1-c1ccc(C(=O)NCCN2CCOCC2)cc1 | 13.2%
86 | O=C(NCCc1cccc(Cl)c1Cl)c1cnc(N2CCN(c3ccncc3)CC2)c(Cl)c1 | 20%
87 | O=C(Nc1ccc(-c2oc(C(=O)NCCc3cccc(Cl)c3)cc2-c2ccncc2)cc1)Nc1cccc(Cl)c1 | 2.78%
88 | O=S(=O)(NCCN1CCCC1)c1cccc(-c2ccc(CNCc3ccccc3)cc2)c1 | 5.88%
